Values joined by “and” are separate entries in the source; they are usually repeats but may differ in a detail not shown here. Equal values may be shown once. Inconclusive results are not listed. Entries that show only a call come without a potency. Active and inactive are the calls of the source. The call rests on the fitted dose curve; in most records, active means well fitted curve in the direction sought with a large enough effect in the repeat runs; inconclusive means weak or mixed curves; inactive means no such curve, though single readings can be large; an effect the other way counts as inactive or inconclusive.
test: qHTS RealTime-Glo MT Cell Viability Assay in HEK293 cells - 0 hour (AID 1224880); details: RealTime-Glo luminescence; series mostly up to 76.8 µM; further: top concentration of the series differs between compounds; nearly all actives have a fitted effect of over 45% in size
Outline: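 600 cells/well were plated with the nonlytic NanoLuc/prosubstrate reagent, pre-incubated 5 h, then given 23 nL of compound in DMSO. Incubation at 37 C for 40 h, with luminescence from viable-cell-reduced substrate read repeatedly from 0 h.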

| SMILES | Potency | activity change, negative = cytotoxicity |
| --- | --- | --- |
| Cc1cc(C(C)(C)C)cc(C)c1CC1=NCCN1 | inactive |  |
| CCCCN(CCCC)CC(O)c1cc(Cl)cc2c1-c1ccc(Cl)cc1/C2=C/c1ccc(Cl)cc1 (stereo not drawn) | inactive |  |
| NC[C@H]1O[C@H](O[C@H]2[C@H](O[C@@H]3O[C@H](CO)[C@@H](O)[C@H]3O)C(O)[C@H](N)C[C@@H]2N)[C@H](N)[C@@H](O)[C@@H]1O (stereo partly drawn) |  | 10.7% [at 6.97 µM] (inactive) |
| CC(C)=CCNc1ncnc2c1ncn2[C@@H]1O[C@H](CO)[C@@H](O)[C@H]1O | inactive |  |
| C[C@@H](O)[C@H](N)C(=O)O |  | -2.75% [at 15.8 µM] (inactive) |
| COC1=C(OC)C(=O)C(CCCCCCCCCCO)=C(C)C1=O | inactive |  |
| CCCC(=O)OCCc1ccccc1 | inactive |  |
| C#C[C@]1(OC(C)=O)CC[C@H]2[C@@H]3CCC4=C/C(=N/O)CC[C@@H]4[C@H]3CC[C@@]21CC | inactive |  |
| CCOC(=O)Cn1cccc1-c1nc(-c2ccc(OC)cc2)c(-c2ccc(OC)cc2)s1 | inactive |  |
| O=C1NC(=O)[C@@H]2CC=CC[C@H]12 | inactive |  |
| CC/C=C\CCCCCO | inactive |  |
| O=S(=O)(O)c1ccc(N=Nc2c(O)ccc3ccccc23)cc1 | inactive |  |
| O=C(/C=C/c1ccccc1)OC/C=C/c1ccccc1 | inactive |  |
| NC(=O)c1cccc([N+](=O)[O-])c1 | inactive |  |
| C=Cc1cccc(C)c1 | inactive |  |
| CN1CCCCC1CCN1c2ccccc2Sc2ccc(S(C)=O)cc21 (stereo not drawn) | inactive |  |
| CCCCCCCCCCCCOCCOCCOCCOCCOCCOCCOCCOCCOCCO | inactive |  |

test: A CellTox Green Cytotoxicity Assay to monitor cytotoxicity in HEK293 cells - 32 hour (AID 1224881); details: CellTox Green fluorescence; series mostly up to 76.8 µM; further: nearly all actives have a fitted effect of over 40% in size; further: potency means the concentration at half of the fitted maximal effect
Outline: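 HEK293 cells, 600/well, were preincubated 5 hours and then exposed to compounds at 37 C for up to 40 hours. A cell-impermeant cyanine dye staining dead-cell DNA was read by fluorescence at 0, 8, 16, 24, 32 and 40 h time points.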

| SMILES | Potency | cytotoxicity increase |
| --- | --- | --- |
| O=c1[nH]c2ccccc2n1CCCN1CCN(C(c2ccccc2)c2ccccc2)CC1 | inactive |  |
| CC1=Nc2ccccc2C1(C)C | inactive |  |
| CC(=O)[C@H]1CC[C@H]2[C@@H]3CCC4=CC(=O)CC[C@]4(C)[C@H]3CC[C@]12C | 24.4 µM (active) and 34.7 µM (active) |  |
| O=[N+]([O-])c1ccc(O)cc1C(F)(F)F | inactive |  |
| OC[C@H]1O[C@H](O[C@H]2O[C@H](CO)[C@@H](O)[C@H](O)[C@H]2O)[C@H](O)[C@@H](O)[C@@H]1O | inactive |  |
| CCCC(=O)OCOC(=O)C1=C(C)NC(C)=C(C(=O)OC)C1c1cccc(Cl)c1Cl (stereo not drawn) | inactive |  |
| COc1cc(S(=O)(=O)O)c(C)cc1N=Nc1c(O)ccc2cc(S(=O)(=O)O)ccc12 | inactive |  |
| CC[N+](CC)(CC)CCOc1ccc(/C=C/c2ccccc2)cc1 | 6.74 µM (active) |  |
| O=C(Nc1ccc2c(O)c(N=Nc3ccc(N=Nc4ccc(S(=O)(=O)O)cc4)cc3)c(S(=O)(=O)O)cc2c1)c1ccccc1 | inactive |  |
| CCCC[P+](C)(CCCC)CCCC | inactive |  |
| Nc1cc(Cl)c(O)c(Cl)c1 | inactive |  |
| Clc1nnc(Cl)c2ccccc12 | inactive |  |
| CCCCCCCCCCCC(=O)OCC(C)OC(=O)CCCCC(=O)O (stereo not drawn) | inactive |  |
| Cc1c(C)c2c(c(C)c1O)CC[C@@](C)(CCC[C@H](C)CCC[C@H](C)CCCC(C)C)O2 | inactive |  |
| Cc1ccc(C(=O)O)cc1 | inactive |  |
| COc1ccc2c(c1)c(CC(=O)OC/C=C(\C)CC/C=C(\C)CCC=C(C)C)c(C)n2C(=O)c1ccc(Cl)cc1 | inactive |  |
| C=CC(=O)Nc1cc2c(Nc3ccc(F)c(Cl)c3)ncnc2cc1OCCCN1CCOCC1 | 12 µM (active) |  |
| Cc1cc(C(C)(C)C)cc(C)c1CC1=NCCN1 | inactive |  |

| SMILES | Potency | cytotoxicity increase |
| --- | --- | --- |
| CCCCN(CCCC)CC(O)c1cc(Cl)cc2c1-c1ccc(Cl)cc1/C2=C/c1ccc(Cl)cc1 (stereo not drawn) | inactive |  |
| NC[C@H]1O[C@H](O[C@H]2[C@H](O[C@@H]3O[C@H](CO)[C@@H](O)[C@H]3O)C(O)[C@H](N)C[C@@H]2N)[C@H](N)[C@@H](O)[C@@H]1O (stereo partly drawn) |  | -11.8% [at 6.97 µM] (inactive) |
| O=C(O)c1cc(O)c2ccccc2c1O | 21.9 µM (active) |  |
| CC(C)=CCNc1ncnc2c1ncn2[C@@H]1O[C@H](CO)[C@@H](O)[C@H]1O | inactive |  |
| C[C@@H](O)[C@H](N)C(=O)O |  | -5.17% [at 15.8 µM] (inactive) |
| COC1=C(OC)C(=O)C(CCCCCCCCCCO)=C(C)C1=O | inactive |  |
| CCCC(=O)OCCc1ccccc1 | 49 µM (active) |  |
| C#C[C@]1(OC(C)=O)CC[C@H]2[C@@H]3CCC4=C/C(=N/O)CC[C@@H]4[C@H]3CC[C@@]21CC | inactive |  |
| CCOC(=O)Cn1cccc1-c1nc(-c2ccc(OC)cc2)c(-c2ccc(OC)cc2)s1 | inactive |  |
| O=C1NC(=O)[C@@H]2CC=CC[C@H]12 | inactive |  |
| Fc1ccc(C(c2ccc(F)cc2)N2CCNCC2)cc1 | inactive |  |
| CC/C=C\CCCCCO | inactive |  |
| O=S(=O)(O)c1ccc(N=Nc2c(O)ccc3ccccc23)cc1 | inactive |  |
| O=C(/C=C/c1ccccc1)OC/C=C/c1ccccc1 | inactive |  |
| NC(=O)c1cccc([N+](=O)[O-])c1 | inactive |  |
| C=Cc1cccc(C)c1 | inactive |  |
| CN1CCCCC1CCN1c2ccccc2Sc2ccc(S(C)=O)cc21 (stereo not drawn) | inactive |  |
| CCCCCCCCCCCCOCCOCCOCCOCCOCCOCCOCCOCCOCCO | 10.7 µM (active) |  |
